Compound activity deposited in PubChem by NMMLSC.
Shown are actives, neighbours in structure and some others; about 1.2% of the full set was active somewhere.
Avidin fluor: compound fluoresces at 488/530 nm on avidin beads; compound fluorescence 488/530 nm, flow cytometry; active compounds read high; fluorescence (KMESF) at 10 µM; actives 0.38% (n = 220,000); AID 1775; in the data active = fluorescence above about 47
GSH bead fluor: GSH bead compound fluorescence profile | GSH beads flow cytometry, compound fluorescence 488/530 nm; active compounds read high | actives 0.25% (n = 190,000) | fluorescence (KMESF) at 10 µM; in the data active = fluorescence above about 89;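 also: glutathione beads carrying GST-tagged Bcl family fusion proteins plus one bare bead set; values are compound well signal with DMSO vehicle wells as background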
RGS4-Gao reg: human RGS4-Galphao interaction regulation; P09471; Multiplexed bead flow cytometry, RGS4-Galphao binding; actives lie on both sides; binding response (% of control), % at 10 µM; actives 0.33% (n = 220,000); in the data active = binding response below about 49% or above about 150%; inactive = in between;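 also: fluorescent Galphao activated with aluminum fluoride binding bead-coupled RGS4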
Target sequence (P09471 whole entry, looked up): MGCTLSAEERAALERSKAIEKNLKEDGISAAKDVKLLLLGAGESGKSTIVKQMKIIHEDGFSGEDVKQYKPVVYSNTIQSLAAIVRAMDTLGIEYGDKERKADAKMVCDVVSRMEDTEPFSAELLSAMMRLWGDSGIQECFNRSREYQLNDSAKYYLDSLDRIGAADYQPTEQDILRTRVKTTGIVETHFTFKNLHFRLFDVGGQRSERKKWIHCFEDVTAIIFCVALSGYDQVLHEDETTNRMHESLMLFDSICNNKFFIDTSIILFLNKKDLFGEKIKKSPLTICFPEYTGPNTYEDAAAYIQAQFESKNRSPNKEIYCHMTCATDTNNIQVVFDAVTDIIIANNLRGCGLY
RGS7-Gao: regulators of human RGS7-Galphao interaction; actives 0.35% (n = 220,000); Multiplexed bead flow cytometry, RGS7-Galphao binding; actives lie on both sides; binding response (% of control), % at 10 µM; in the data active = binding response below about 49% or above about 150%; inconclusive = no clear call, values can overlap the other calls; inactive = in between;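 also: fluorescent Galphao held in activated GDP-AlF4 state binding bead-coupled RGS7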
RGS16-Gao: RGS16-Galphao interaction regulator (human); bead-based flow cytometry RGS16-Galphao binding, fluorescence; actives lie on both sides; binding response (% of control), % at 10 µM; actives 0.38% (n = 220,000); O15492+P09471;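 also: Galphao activated by GDP with aluminum fluoride before binding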
RGS8-Gao reg: modulates binding of RGS8 to human Galphao. P09471. multiplexed bead flow cytometry; actives lie on both sides. response (percent of control binding), % at 10 µM. actives 0.34% (n = 220,000); in the data active = response below about 60% or above about 140%; inactive = in between;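 also: Galphao activated as the GDP aluminium fluoride complex binding bead-coupled RGS8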
RGS-Gao: modulates binding between human RGS4 and Galphao; shares compounds with RGS16-Gao; multiplexed bead flow cytometry, RGS–Galpha-o binding; RGS4–Galpha-o binding response, % at 10 µM; actives 99% (n = 1,600); AID 1504;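 also: fluorescently labeled Galpha-o bound to GDP with aluminium fluoride binding biotinylated RGS beads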
Target sequence (P09471 whole entry, looked up): as above
Target sequence (P49798 whole entry, looked up): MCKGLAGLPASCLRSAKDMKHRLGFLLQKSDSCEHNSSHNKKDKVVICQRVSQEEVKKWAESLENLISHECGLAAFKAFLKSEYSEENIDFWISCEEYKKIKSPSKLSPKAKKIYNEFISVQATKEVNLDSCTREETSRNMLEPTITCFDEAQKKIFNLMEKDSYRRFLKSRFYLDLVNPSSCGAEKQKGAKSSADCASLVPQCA
Avidin counter: biotin-avidin bead binding disruption counter-screen | shares compounds with RGS16-Gao | streptavidin beads, fluorescein-biotin binding, flow cytometry | inhibition, % at 10 µM | 1,700 tested, under 10 active | AID 1783;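 active = inhibition above 50%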;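 also: median green fluorescence of gated singlet beads compared with DMSO control wells; 0% = DMSO wells and 100% = complete loss of bead fluorescence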
RGS8-Gao single: RGS8-Galphao interaction regulation, single point confirmation; shares compounds with RGS16-Gao; bead-based flow cytometry RGS8-Galphao binding, fluorescence; actives lie on both sides; binding response (% of control), % at 10 µM; actives 3% (n = 1,700); AID 1836; in the data active = binding response below about 72% or above about 130%; inactive = in between;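 also: Galphao activated as GDP AlF4 complex before binding bead RGS8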
RGS7-Gao single: confirmation of regulators of human RGS7-Galphao interaction; bead-based flow cytometry RGS7-Galphao binding; actives lie on both sides; response (percent of control binding), % at 10 µM; shares compounds with RGS16-Gao; actives 7.8% (n = 1,700); in the data active = response below about 75% or above about 130%; inactive = in between;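 also: fluorescent Galphao activated with GDP and aluminum fluoride binding bead-coupled RGS7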
RGS16-Gao single: RGS16-Galphao interaction regulation, single point confirmation | shares compounds with RGS16-Gao | bead-based flow cytometry, RGS16-Galphao binding; actives lie on both sides | response (% of control binding), % at 10 µM | actives 4% (n = 1,700); in the data active = response below about 74% or above about 130%; inactive = in between;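 also: Galphao activated as the GDP aluminium fluoride complex binding bead-coupled RGS16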
RGS4-Gao confirm: confirmation of regulators of human RGS4-Galphao interaction; actives 4% (n = 1,700); RGS4-Galphao binding, multiplexed bead flow cytometry; actives lie on both sides; binding response (% of control), % at 10 µM; shares compounds with RGS16-Gao; in the data active = binding response below about 74% or above about 130%; inactive = in between
RGS19-Gao conf: confirmation of regulators of human RGS19-Galphao interaction; shares compounds with RGS16-Gao; bead-based flow cytometry RGS19-Galphao binding; actives lie on both sides; response (percent of control binding), % at 10 µM; actives 5% (n = 1,700); AID 1841; in the data active = response below about 50% or above about 160%; inactive = in between;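 also: 100% = no compound control and 0% = blank background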
Numbers without * were called inactive; ? = inconclusive; . = no result given; [ ] = remark or other dose. Unless noted, no rule for the calls is given here.

SMILES | Avidin fluor | GSH bead fluor | RGS4-Gao reg | RGS7-Gao | RGS16-Gao | RGS8-Gao reg | RGS-Gao | Avidin counter | RGS8-Gao single | RGS7-Gao single | RGS16-Gao single | RGS4-Gao confirm | RGS19-Gao conf
Cc1cc(C)c2[nH]c(O)c(N=NC3=NC(=O)CS3)c2c1 | 124* | . | 283.0*[activator] | ? | 269.6*[activator] | 115.8 | . | 0.4 | 100.2 | 94.7 | 99.7 | 96.6 | 120.0
O=C(c1ccc(F)cc1)N1CCN(c2ncccn2)CC1 | 73* | 13 | 99.7 | 114.3 | 99.9 | 98.8 | . | . | . | . | . | . | .
COc1ccc(C2=NN(C(=S)Nc3ccccc3)C(c3ccccc3)C2)cc1 (stereo unspecified) | 12 | 11 | 116.8 | 118.2 | 385.0*[activator] | 134.1 | 116.8* | -0.4 | 106.5 | 102.3 | 109.0 | 104.8 | 118.1
O=C(NCc1ccc2c(c1)OCO2)c1ccc2c(c1)OCO2 | 23 | . | 104.7 | ? | 105.2 | 99.6 | . | . | . | . | . | . | .
O=C(COc1ccc(Cl)cc1)NNC(=O)CSc1nncs1 | 11 | 13 | 98.0 | ? | 96.8 | 99.1 | . | . | . | . | . | . | .
CCN1C(=O)[C@H]2[C@H]3[C@H](O)[C@H](O)C/C(=N\O[C@H](C)c4cn([C@H](CO)Cc5ccccc5)nn4)[C@@H]3CC[C@H]2C1=O | 10 | 18 | 101.0 | 99.3 | 106.3 | 103.9 | . | . | . | . | . | . | .
COc1ccc(C(=O)Nc2ccccc2C(=O)NC(Cc2ccc(O)cc2)C(=O)NNC(=O)c2ccncc2)cc1 (stereo unspecified) | 9 | 24 | 97.0 | 95.5 | 97.5 | 95.4 | . | . | . | . | . | . | .
CC(Nc1ccccc1N1CCCCC1)C(=O)N1CCc2ccccc21 (stereo unspecified) | 6 | 11 | 97.9 | 93.1 | 96.8 | 98.7 | . | . | . | . | . | . | .
CCSc1nnc(NC(=O)C(CC)(C(F)(F)F)C(F)(F)F)s1 | 9 | 11 | 100.7 | 100.7 | 101.0 | 102.2 | . | . | . | . | . | . | .
O=C(/C=C/c1ccc(F)cc1)NCC1(c2ccccc2)CCOCC1 | 3 | 9 | 105.3 | 103.0 | 201.1 | 123.5 | . | . | . | . | . | . | .
Cc1cccc(C)c1NC(=O)CSC(=O)c1sc2ccccc2c1Cl | -1 | . | -6.1* | ? | -2.1* | 22.2* | . | -1.2 | 98.7 | 96.9 | 97.2 | 99.8 | 92.2
Cc1cc(Oc2ccc(C#N)cc2)nc(N2CCOCC2)n1 | 24 | 12 | 41.3* | 43.4* | 45.1 | 55.5* | . | -0.1 | 100.1 | 84.3 | 97.4 | 89.2 | 106.7
CCCC(=O)Nc1nc2c(C)c(Cl)ccc2s1 | 6 | . | 94.5 | ? | 95.8 | 97.4 | . | . | . | . | . | . | .
O=C(Nc1ccc2c(c1)OCO2)C1CCN(Cc2cnn(-c3ccccc3)c2-n2cccc2)CC1 | 3 | 44 | 79.2 | 36.7* | 134.4 | 55.8* | 79.2* | 0.1 | 98.3 | 97.4 | 97.7 | 97.2 | 96.2
Fc1ccc(-c2cc(C(F)(F)C(F)F)[nH]n2)cc1 | 79* | . | 167.5*[activator] | ? | 164.4 | 110.9 | . | 1.5 | 103.5 | 105.5 | 105.5 | 107.0 | 97.1
COc1ccc2nc(SCCN(C)C)[nH]c2c1 | 8 | 18 | 101.7 | 104.3 | 96.9 | 100.6 | . | . | . | . | . | . | .
CCC(=O)Nc1cc(ON=C(C)C)cc([N+](=O)[O-])c1 | -2 | 14 | -39.5* | -14.7* | 39.3 | 34.2* | . | -1.6 | 99.4 | 99.4 | 101.3 | 97.7 | 102.3
CN(C)c1nc(N)c2ncc(=S)[nH]c2n1 | 9 | 14 | 98.6 | ? | 98.7 | 96.6 | . | . | . | . | . | . | .
CC1=C(C)CC(C(=O)Nc2cccc(Cl)c2)C(C(=O)O)C1 (stereo unspecified) | 15 | 46 | 102.9 | 99.3 | 104.0 | 101.2 | . | . | . | . | . | . | .
O=C(CNCCN1CCOCC1)Nc1ccccc1Sc1ccccc1 | 13 | 5 | 109.9 | 120.5 | 227.3*[activator] | 132.2 | 109.9* | 0.3 | 99.4 | 88.0 | 99.3 | 93.9 | 78.3
c1ccc(Cn2cnc3ccccc32)cc1 | 8 | 13 | 33.0* | 33.9* | 26.4 | 35.2* | . | -1.1 | 108.5 | 116.1 | 113.1 | 114.6 | 112.4
CCOc1ccc(-c2nnc(-c3ccccc3)o2)cc1 | 5 | 16 | 95.6 | 94.5 | 94.7 | 99.2 | . | . | . | . | . | . | .
COc1ccc(CN2CCc3ccccc3C2)c(OC)c1 | 7 | . | 101.2 | ? | 101.9 | 101.4 | . | . | . | . | . | . | .
CN1CCN(C(c2cccc(C(F)(F)F)c2)c2nnnn2Cc2ccccc2)CC1 (stereo unspecified) | 5 | 44 | 125.5 | 119.7 | 348.4 | 143.9*[activator] | 125.5* | 1.1 | 100.2 | 99.6 | 102.1 | 101.2 | 105.2
Cc1ccc2c(Cl)c(C(=O)Nc3cccnc3)sc2c1 | 15 | 7 | 101.3 | 100.4 | 102.6 | 100.9 | . | . | . | . | . | . | .
SMILES | Avidin fluor | GSH bead fluor | RGS4-Gao reg | RGS7-Gao | RGS16-Gao | RGS8-Gao reg | RGS-Gao | Avidin counter | RGS8-Gao single | RGS7-Gao single | RGS16-Gao single | RGS4-Gao confirm | RGS19-Gao conf
Cc1[nH]c2ccccc2c1/C=C/c1nc2ccccc2c(=O)n1CCO | 24 | 9 | 98.4 | 99.3 | 100.1 | 101.5 | . | . | . | . | . | . | .
COc1ccc(C2CC(c3ccccc3)=NN2C(=S)Nc2ccccc2)cc1 (stereo unspecified) | 25 | 9 | 104.3 | 109.1 | 103.5 | 101.6 | . | . | . | . | . | . | .
CCc1ccc2c(c1)c(N=NC1=NC(=O)CS1)c(O)n2C | 22 | 10 | 107.1 | 105.9 | 100.8 | 104.4 | . | . | . | . | . | . | .
COC(=O)c1c(C(=O)NCc2ccccc2)ncn1CC(O)COc1ccccc1 (stereo unspecified) | 9 | 15 | 58.0 | 85.9 | -175.5* | 95.6 | 58.0* | -0.5 | 83.1 | 73.7* | 79.5 | 79.0 | 74.8
O=C(Nc1ccc([N+](=O)[O-])cc1)Nc1ccc(Cl)cc1F | -2 | 24 | 10.6* | -4.6* | -52.3 | 4.4* | . | 0.1 | 100.4 | 101.7 | 102.4 | 99.5 | 102.2
c1ccc(N(c2ccccc2)c2nc(-n3ccnc3)nc(-n3ccnc3)n2)cc1 | . | 43 | . | . | . | . | . | 0.2 | 101.1 | 101.4 | 102.3 | 100.6 | 112.9
CCC1CCC(C(=O)NC(CCSC)C(=O)NCCN(CC(C)C)CC(C)C)CC1 (stereo unspecified) | 10 | 12 | 107.9 | 109.0 | 103.5 | 103.3 | . | . | . | . | . | . | .
